# High-throughput results deposited in PubChem BioAssay by National Center for Advancing Translational Sciences (NCATS).
# Shown are actives, neighbours in structure and some others; about 5.2% of the full set was active somewhere.
# Sfp PPTase inh: qHTS Assay for Inhibitors of Bacillus subtilis Sfp phosphopantetheinyl transferase (PPTase) | Biochemical Sfp PPTase activity, qHTS | 310,000 tested, 3.5% active | Potency, µM, without a hit: largest response in the series, negative = inhibition, most hits filed as inhibitors;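 note: the enzyme is Sfp with the accession as filed and its product quenches rhodamine fluorescence; potency is the fitted concentration of half-maximal effect; 0% = enzyme reaction without inhibitor and -100% = no enzyme wells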
#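 Sfp 15 nM + cpd, 15 min RT; start w/ rhodamine-CoA 5 uM, BHQ-2-YbbR 12.5 uM (final); 50 mM Hepes pH 7.6, 10 mM MgCl2, 0.01% NP-40, 0.01% BSA; read 525/598 nm at 0 and 30 min.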
# Tau fibril FP: qHTS for Inhibitors of Tau Fibril Formation, Fluorescence Polarization. Microtubule-associated protein tau (Homo sapiens), P10636. K18 P301L tau heparin fibrillization, Alexa594 FP, 6 h. Potency, µM (series often up to 57.7 µM), without a hit: at the top dose activity, negative = inhibition, most hits filed as inhibitors. 280,000 tested, 0.39% active; note: potency is the fitted concentration of half-maximal effect; nearly all actives have a fitted effect of over 55% in size
# Target sequence (P10636 561-689 P618L limits assumed): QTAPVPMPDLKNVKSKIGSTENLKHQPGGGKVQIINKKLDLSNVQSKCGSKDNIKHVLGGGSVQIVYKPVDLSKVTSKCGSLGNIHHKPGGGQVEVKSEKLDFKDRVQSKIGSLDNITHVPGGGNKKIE
#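 Human tau K18 […] P301L fragment, 15 uM unlabeled plus 0.24 uM Alexa 594-labeled tau (final), with compound and 20 uM heparin in 100 mM sodium acetate pH 7; 6 hr at 37 C, then Alexa 594 FP read.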
# Tau fibril ThT: qHTS for Inhibitors of Tau Fibril Formation, Thioflavin T Binding; AID 1460, 2008; recombinant tau K18 P301L, heparin-induced fibrillization, ThT fluorescence; 270,000 tested, 2.1% active; Potency, µM (series often up to 57.4 µM), for inactives: at the top dose activity, negative = inhibition, most hits filed as inhibitors; note: potency is the fitted concentration of half-maximal effect; nearly all actives have a fitted effect of over 55% in size
#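 Tau K18 P301L fragment (15 uM unlabeled plus 0.24 uM Alexa 594-labeled) in 100 mM sodium acetate pH 7 with compound, fibrillization induced by 20 uM heparin for 6 hr at 37 C. Thioflavin T (30 uM) added, fluorescence read after 1 hr (ex 450, em 510 nm).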
# FBPA coupling cs: qHTS Assay for Inhibitors of Fructose-1,6-bisphosphate Aldolase from Giardia Lamblia: Coupling assay counterscreen. activity change, negative = inhibition, % at 58.2 µM, hits read low. 290,000 tested, 0.67% active. coupling enzyme system counterscreen, AmpLite Red fluorescence; in the data active = activity change below about -30%
#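 Compounds tested against the coupling enzymes alone at 57.5 uM final; readout was AmpLite Red fluorescence (525/598 nm) after 20 min at RT.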
# Tau fluor counter: Counterscreen qHTS for Inhibitors of Tau Fibril Formation, Fluorescence Polarization. tau K18 P301L Alexa594 fluorescence, heparin fibrillization. 280,000 tested, 0.93% active. AID 1463, 2008. Potency, µM (top dose mostly 57.7 µM), inactives show at the top dose activity change, negative = decrease; note: potency is the fitted concentration of half-maximal effect; nearly all actives have a fitted effect of over 55% in size
#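 Human tau K18 P301L (15 uM unlabeled, 0.24 uM Alexa 594-labeled) in 100 mM sodium acetate pH 7 with 20 uM heparin, 6 hr at 37 C. ThT 30 uM added, 1 hr ambient; Alexa 594 FP and total fluorescence read at 555/632 nm.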
# Starred values were filed as active, the others as inactive; u = inconclusive; x = no result shown; [ ] = another dose, or the depositor's remark. Unless noted, calls come from the whole dose curve; as a rule, active = well fitted curve in the direction sought with a large enough effect; inconclusive = small, poorly fitted or top-dose-only effect, or another doubt; inactive = no such curve, though single readings can be large; an effect the other way counts as inactive or inconclusive. Unless noted, % is set by controls: 0 for no effect and ±100 for the full control effect.
SMILES,Sfp PPTase inh,Tau fibril FP,Tau fibril ThT,FBPA coupling cs,Tau fluor counter
CCO/C=C1/C(=O)N(c2ccc(OC)cc2)C(=O)c2ccccc21,16.0%,2.3%,-0.3%,-2.7,3.0%
O=C(CSc1nc2sc3c(c2c(=O)n1-c1ccccc1)CCCC3)N/N=C/c1ccc(C(=O)O)cc1,-0.9%,x,x,2.4,x
CCc1ccc(Nc2n[n+](-c3ccccc3)c(-c3ccc(OCc4ccccc4)cc3)s2)cc1,-7.1%,x,x,-1.2,x
O=C(c1cccc(Cl)c1)N1CCC(=O)N([C@H](COCc2cccc(Cl)c2)Cc2ccccc2)CC1,17.9%,9.3%,-13.2%,-0.9,-11.1%
COc1ccc(C(=O)n2nc(-c3ccccc3)nc2N)cc1OC,79.4µM*,0.2%,-3.7%,0.1,-6.1%
CC(=O)[C@]1(O)Cc2c(O)c3c(c(O)c2[C@@H](O[C@H]2C[C@H](N)[C@H](O)[C@H](C)O2)C1)C(=O)c1c(O)cccc1C3=O,u,25.1µM*,4.47µM*,-35.2*,u
CN=CC1=C(O)c2ccccc2C1=O,24.7%,5.3%,1.7%,-0.2,2.2%
Cc1nc(CC(=O)c2ccc(O)cc2O)cs1,22.8%,-2.8%,-11.5%,-0.3,-8.9%
COc1cccc(NC(=O)/C=C\c2ccc(Cl)cc2)c1,3.5%,u,8.1%,-8.8,u
O=C(Nc1ccccc1)Nc1cc(Cl)cc(Cl)c1,-14.0%,11.2µM*,u,1.2,u
CN(C)c1ccc(C(CNC(=O)c2ccc(C#N)cc2)c2c[nH]c3ccccc23)cc1 (stereo unspecified),16.0%,u,u,-4.1,14.1µM*[quencher]
Cc1nc2ccc([N+](=O)[O-])cc2nc1C,22.4%,-5.1%,-10.2%,-2.5,-5.7%
c1ccc(-c2cc3c(ccc4nonc43)nn2)cc1,25.4%,-3.0%,-8.0%,2.2,-5.5%
COc1ccc(C)cc1NC(=O)Cc1c(C(=O)O)c(C)cn1C,x,4.8%,1.4%,x,-2.9%
CCOC(=O)c1ccc(C(=S)N2CCCC2)cc1,39.8µM*,x,x,0.0,x
COc1cc(NCCCCCCCN)c2ncccc2c1,u,5.0%,7.5%,-36.7*,-3.0%
CCN(CCNC(=O)Nc1ccc(Cl)cc1)c1ccccc1,12.2%,13.9%,u,0.0,15.8µM*[quencher]
Cc1nc2ccn(Cc3cccs3)c(=O)c2cc1C(=O)Nc1ccccc1,x,-4.4%,-1.2%,x,-0.1%
COc1ccc(Nc2c3c(nc4ccc(NC(=O)/C=C/c5cccc(OC)c5OC)cc24)CCCC3)cc1OC,x,8.4%,14.1µM*,x,u
CCOc1ccc(NS(=O)(=O)c2ccc3[nH]c4c(c3c2)CCCC4)cc1,x,-1.1%,-0.9%,x,12.6µM*[quencher]
FC(F)(F)c1nc2cc3nc4ccccc4[nH]c3cc2n1,1.6%,u,5.01µM*,-18.9,-29.8%
COC(=O)c1nn(-c2ccc(OC)cc2)c(=O)cc1NN,5.3%,u,14.1µM*,-42.6*,-14.5%
Cc1ccc(S(=O)(=O)c2nnn3c2nc(NCc2cccs2)c2sccc23)cc1C,x,u,12.2%,x,u
C(=N\Nc1ccccn1)/c1c[nH]c2ccccc12,u,9.1%,7.08µM*,0.0,14.1µM*[quencher]
Cc1nc2ccccc2n1CCc1nc2c3ccccc3nc(=S)n2[nH]1,50.1µM*,-0.6%,-17.6%,-12.7,-13.9%
SMILES,Sfp PPTase inh,Tau fibril FP,Tau fibril ThT,FBPA coupling cs,Tau fluor counter
Cc1ccc(N/N=C(\C#N)C(=O)c2ccsc2)cc1,-3.0%,9.6%,14.1µM*,0.4,u
COc1ccc(NC(=O)c2cc3c(-c4ccc(OC)c(OC)c4)nn(C)c3s2)cc1OC,14.5%,-1.9%,u,0.4,3.55µM*[quencher]
CC(=O)NNC(=S)NC(=O)c1ccc(C)cc1,22.6%,4.0%[2.34 µM],u,4.1,1.8%[2.34 µM]
CN(Cc1ccco1)C(=O)CCc1nc2sc3c(c2c(=O)[nH]1)CCCC3,-16.3%,x,x,0.3,x
COc1cc(CN2CCN(Cc3ccc(SC)cc3)CC2)cc(OC)c1O,56.2µM*,-2.4%,u,2.4,-21.2%
CCc1nnc2c3ccccc3nc(Nc3ccccc3OC)n12,x,u,-5.4%,x,-13.6%
O=c1c2c(-c3ccccc3)csc2nc2c3ccccc3c(NCCN3CCOCC3)nn12,35.5µM*,u,u,-0.8,-25.4%
O=[N+]([O-])c1cccc(NNS(=O)(=O)c2ccccc2F)c1,u,x,x,-30.3*,x
COc1ccccc1CN1CCC2(CC1)CCN(C(=O)c1csnn1)CC2,-19.0%,x,x,1.7,x
CCOC(=O)c1c(C)[nH]c(CCC(=O)NCc2ccc(N(C)C)cc2)c1C,x,5.2%,-10.0%,x,-4.9%
Cc1ccc(/C=C/C(=O)Nc2ccc(N(C)C)cc2)o1,-25.7%,2.8%,8.91µM*,-5.4,-26.0%
Oc1c(Br)cc(Br)cc1C=Nc1ccc2c(c1)OCO2,-3.6%,u,20µM*,-3.2,-7.2%
Cc1nc2c(cc(Oc3ccc(S(=O)(=O)N4CCOCC4)cn3)c3ccsc32)s1,u,8.7%,6.8%,-40.4*,-18.0%
O=C(NC(=S)Nc1cc(S(=O)(=O)N2CCOCC2)ccc1O)c1ccco1,44.7µM*,-1.3%,-6.4%,0.0,-4.2%
Cc1cc2nc(CSc3ccccc3)cc(=O)n2[nH]1,-15.3%,3.8%,-5.8%,-30.9*,-4.8%
CN(C)C(=O)c1ccc(-c2cc(N(C)Cc3ccco3)ncn2)cc1,-4.7%,x,x,0.1,x
Cc1cc(C)n(C(C)CC(=O)Nc2ccc(Cl)cc2C)n1 (stereo unspecified),x,2.2%,4.5%,x,-0.7%
COc1ccc(NC(=S)N2CCC(N(C)CC3CCCO3)CC2)cc1Cl (stereo unspecified),39.8µM*,2.1%,-5.7%,-1.0,-7.8%
CCOc1ccc(N=CC2=C(O)CC(c3ccco3)CC2=O)cc1 (stereo unspecified),5.2%,-4.2%,u,-0.3,1.0%
CCOc1ccc(NC(=O)CCc2nc3cccnc3n2-c2ccccc2)cc1,x,8.7%,-17.2%,x,-16.2%
COc1ccccc1N1CCN(S(=O)(=O)c2ccc(-c3ccno3)cc2OC)CC1,x,16.9%,5.3%,x,-23.5%
COc1cc(N=c2ssnc2Cl)cc(OC)c1OC,14.1µM*,u,20µM*,2.2,-23.9%
Nc1ccc2c(c1)OC1(CCCC1)O2,1.3%,-16.5%,12.6µM*,-4.0,u
